# Experiments:
# Experiment in all cases: thermal shift delta Tm vs DMSO control; higher = stronger stabilization (binding)
# Conditions in all cases: 12.5 µM; protein concentration 2 µM
# [1] = test system: LOC_OS02G45750-cb003
# Procedure, shortened: (§1)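 Rice kinase domain constructs, made in E. coli and purified, were placed in 96-well plates at 2 μM in 19.5 μl of 100 mM potassium phosphate pH 7.5, 150 mM NaCl, 10% glycerol and 5 × SYPRO Orange, with compound in DMSO. A temperature ramp from 25°C to 95°C at 0.05°C/s was used for differential scanning fluorimetry. The melting temperature shift is a triplicate mean compared with DMSO-only protein, derived from Boltzmann fits.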
# [2] = test system: LOC_OS02G54510-cb004
# Procedure, shortened: as §1
# [3] = test system: LOC_OS03G04050-cb001
# Procedure, shortened: as §1
# [4] = test system: LOC_OS03G12390-cb001
# Procedure, shortened: as §1
# [5] = test system: LOC_OS03G27990-cb004
# Procedure, shortened: as §1
# [6] = test system: LOC_OS03G50450-cb001
# Procedure, shortened: as §1
# [7] = test system: LOC_OS03G50810-cb003
# Procedure, shortened: as §1
# [8] = test system: LOC_OS04G35114-cb001
# Procedure, shortened: as §1
# [9] = test system: T1, LOC_OS04G38480-cb003
# T1 sequence (whole entry): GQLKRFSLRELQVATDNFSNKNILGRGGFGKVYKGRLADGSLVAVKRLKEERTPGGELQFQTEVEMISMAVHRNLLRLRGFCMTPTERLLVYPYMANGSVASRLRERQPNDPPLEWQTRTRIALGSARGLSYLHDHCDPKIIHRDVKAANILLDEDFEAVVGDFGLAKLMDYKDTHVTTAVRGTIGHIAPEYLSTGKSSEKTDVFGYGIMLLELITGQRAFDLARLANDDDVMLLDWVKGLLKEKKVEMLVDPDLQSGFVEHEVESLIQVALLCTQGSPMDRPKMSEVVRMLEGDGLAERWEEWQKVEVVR
# Procedure, shortened: as §1
# [10] = test system: T2, LOC_OS04G41100-cb001
# T2 sequence (whole entry): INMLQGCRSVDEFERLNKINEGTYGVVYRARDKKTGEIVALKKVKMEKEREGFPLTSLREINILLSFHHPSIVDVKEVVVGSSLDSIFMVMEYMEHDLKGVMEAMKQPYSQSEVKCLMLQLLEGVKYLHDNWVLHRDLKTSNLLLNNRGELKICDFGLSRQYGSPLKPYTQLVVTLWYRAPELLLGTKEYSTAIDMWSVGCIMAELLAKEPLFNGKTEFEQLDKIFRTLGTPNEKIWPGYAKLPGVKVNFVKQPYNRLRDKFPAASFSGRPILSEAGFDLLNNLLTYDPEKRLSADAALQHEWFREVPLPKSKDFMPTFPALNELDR
# Procedure, shortened: as §1
# 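Further: purified Escherichia coli-expressed rice kinase domain construct.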
Structure (SMILES),thermal shift delta Tm [1] [°C],thermal shift delta Tm [2] [°C],thermal shift delta Tm [3] [°C],thermal shift delta Tm [4] [°C],thermal shift delta Tm [5] [°C],thermal shift delta Tm [6] [°C],thermal shift delta Tm [7] [°C],thermal shift delta Tm [8] [°C],thermal shift delta Tm [9] [°C],thermal shift delta Tm [10] [°C]
CCN(CC)CCCC(C)Nc1ccnc2cc(Cl)ccc12 (stereo not given) [Chloroquine Phosphate],0.61,0.18,0.45,0,0.19,0.25,0.19,0.59,2.48,0.64
Cc1cc2c(F)c(Oc3ncnn4cc(OC[C@@H](C)O)c(C)c34)ccc2[nH]1,1.84,-0.24,0.46,-0.04,1.01,0.21,0.22,5.26,1.05,0.62
"C[C@H](Nc1ncnc2nc[nH]c12)c1cc2cccc(Cl)c2c(=O)n1-c1ccccc1 [Duvelisib (IPI-145, INK1197)]",-1.36,2.02,-0.19,-0.34,-0.31,0.38,0.72,-1.37,0.01,0.58
CO[C@H]1C[C@@H]2CC[C@@H](C)[C@@](O)(O2)C(=O)C(=O)N2CCCC[C@H]2C(=O)O[C@H]([C@H](C)C[C@@H]2CC[C@@H](O)[C@H](OC)C2)CC(=O)[C@H](C)/C=C(\C)[C@@H](O)[C@@H](OC)C(=O)[C@H](C)C[C@H](C)/C=C/C=C/C=C/1C [Rapamycin (Sirolimus)],0.22,0,0.5,0.3,0.16,0.2,-0.04,0.52,1.63,0.69
O=c1ncn2nc(Sc3ccc(F)cc3F)ccc2c1-c1c(Cl)cccc1Cl,0.54,-0.07,0.23,0.07,-0.01,0.15,0.34,0.66,1.17,0.55
COC(=O)Nc1ccc(-c2nc(N3CCOCC3)c3cnn(C4CCN(C(=O)OC)CC4)c3n2)cc1,0,-0.07,0.1,0.08,-0.05,0.08,0.17,0.06,0.81,0.47
Nc1[nH]nc2nnc(-c3c(-c4ccccc4)nn4ccccc34)cc12,1.41,0.54,0.66,1.36,0.56,1.03,0.41,1.11,0.15,0.75
CCS(=O)(=O)N1CC(CC#N)(n2cc(-c3ncnc4[nH]ccc34)cn2)C1,2.13,1.15,0.77,1.62,0.66,1.09,0.62,1.29,0.44,0.43
Oc1c2ccccc2c2c3c(cccc13)N=N2,8.26,0.51,0.73,5.6,3.39,2.66,2.79,6.42,2.04,1.69
CC1(COc2ccc3c(c2)ncn3-c2ccc3cccc(N4CCC(N)CC4)c3n2)COC1,16.4,0.52,0.13,1.74,7.81,0.06,8.62,9.74,3.29,0.23
COc1ccc2c(Oc3ccc(NC(=O)c4c(C)n(CC(C)(C)O)n(-c5ccccc5)c4=O)nc3)ccnc2c1,1.4,0.7,0.2,0.21,0.18,0.38,0.39,0.36,1.95,0.3
O=c1c(-c2ccc(O)cc2)coc2cc(O)cc(O)c12 [Genistein],-0.47,-0.37,-0.01,1.8,0.92,0.14,0.36,-1.3,-1.76,-0.75
COc1cc(OC)c(/C=C/S(=O)(=O)Cc2ccc(OC)c(NCC(=O)O)c2)c(OC)c1,0.52,0.14,0.35,0.36,0.04,0.44,0.25,0.47,1.33,0.67
CNS(=O)(=O)C[C@H]1CC[C@H](N(C)c2[nH]cnc3nccc2-3)CC1 [Oclacitinib],3.43,0.36,0.63,1.78,1.09,1.35,1.01,1.87,0.99,0.23
Cc1[nH]c(/C=C2\C(=O)Nc3ccc(S(=O)(=O)Cc4c(Cl)cccc4Cl)cc32)c(C)c1C(=O)N1CCC[C@@H]1CN1CCCC1,0,0.51,0.3,4.07,0.43,0.47,0,7.26,2.55,0.74
CNC(=O)c1cc(Oc2ccc(NC(=O)Nc3ccc(Cl)c(C(F)(F)F)c3)c(F)c2)ccn1 [Regorafenib (BAY 73-4506)],0.96,0.56,0.64,0.1,0.17,0.33,0.11,0.48,0.48,0.52
COc1ccc(CNC(=O)Nc2ncc([N+](=O)[O-])s2)cc1,0.37,-0.05,0.67,0.15,0.48,0.41,0.22,0.93,1.93,0.59
CCCS(=O)(=O)Nc1ccc(F)c(C(=O)c2c[nH]c3ncc(Cl)cc23)c1F,1.97,1.14,0.77,0.99,0.46,0.97,0.43,1.85,0.12,0.83
COc1ccc2c(c1)[C@]1(C[C@H]1c1ccc3c(/C=C/c4ccc(CN5C[C@@H](C)O[C@@H](C)C5)cc4)n[nH]c3c1)C(=O)N2,9.37,-0.19,0.73,0.7,0.36,0.66,4.68,4.47,4.28,0.19

# Reference: the supplement of paper PMC9694430
